Results on 25 compounds are retold here after PubChem BioAssay.

This assay deals with Human papillomavirus type 1a E7 protein (residues 1-88). The assay can be described thus: HPV1a E7 small-molecule binders, primary screen, biochemical, small-molecule microarray, residues 1-88, 635 nm (AID 1129). The settings on record: small-molecule microarray binding, fluorescence 635 nm; higher = more signal.
With `COc1ccc([C@H]2OC[C@@H]3C[C@@H](Cc4ccccc4)C(=O)N32)cc1`, the composite z-score was determined as 0.527.

On to `COCCCNC(=O)[C@@H]1c2ccccc2C(=O)N(Cc2ccccc2Cl)[C@H]1c1ccc(CO)cc1`, for which the composite z-score worked out at 1.17.

`O=C1C2C=CC(C(O)c3cccc4ccccc34)N(Nc3ccccc3F)C2C(=O)N1c1ccccc1` (stereo not given) returned a composite z-score of 1.25.

Take `COC(=O)[C@@]1(CCS(=O)(=O)c2ccccc2)N=C(c2ccc(OCCCO)cc2)O[C@H]1c1ccccc1CN=[N+]=[N-]`: the composite z-score was determined as 1.19.

On to `C=C[C@H](OC)[C@@H](OC(=O)Nc1ccc(OC)cc1)c1ccc(O)c(F)c1`, for which the composite z-score came to 0.424.

As for `C=CCC(OC(C)=O)[C@@H]1[C@@H](N(Cc2ccc(-c3ccccc3)cc2)C(=O)c2cccc3ccccc23)c2cc(OCCCO)ccc2N1C(=O)c1ccc(-c2ccccc2)cc1` (stereo not given in full), the composite z-score was determined as 0.521.

For the compound `C=CCOC(=O)[C@H]1[C@@H]2C(=O)O[C@@H](c3ccccc3)[C@@H](c3ccccc3)N2[C@@H](c2ccc(OCCOC(=O)[C@H]3C[C@H]4C(=O)N[C@@H](CCCC[N+](C)(C)C)C(=O)N4[C@H]3c3ccc(O)cc3)cc2)[C@]12C(=O)Nc1ccc(I)cc12`, the composite z-score amounted to 1.08.

The compound `COC(=O)[C@@]1(Cc2ccc(OC)cc2)[C@@H]2C(=CC(=O)[C@H]2CC(=O)C(=O)N2CCCC2)CN1C(=O)c1ccccc1` returned a composite z-score of 0.882.

For `C[C@H]1NC(=O)[C@@]23C(=O)N[C@@H](Cc4ccccc4)C2[C@H](C)[C@@]2(C)O[C@H]2C3/C=C/C/C=C\CNC(=O)[C@@H]2CCCN2C1=O` (stereo not given in full), the composite z-score was found to be 0.303.

In the case of `O=C(OCc1ccccc1)C1=CCC2c3[nH]c4ccccc4c3C(=O)C1N2S(=O)(=O)c1ccccc1[N+](=O)[O-]` (stereo not given), the composite z-score is 1.26.

Turning to `COC(=O)[C@@]1(Cc2ccc(OC)cc2)[C@H]2c3cc(C(=O)N4CCCC4)n(Cc4ccc(C)c(F)c4F)c3C[C@H]2CN1C(=O)c1ccccc1`, the composite z-score came out at 1.27.

`C=CCOC(=O)[C@H]1[C@@H]2C(=O)O[C@@H](c3ccccc3)[C@@H](c3ccccc3)N2[C@@H](c2ccc(OCCOC(=O)[C@H]3C[C@H]4C(=O)N[C@@H](CCCCNC(C)=O)C(=O)N4[C@H]3c3cccc(OCCO)c3)cc2)[C@]12C(=O)Nc1ccccc12` registered a composite z-score of 1.18.

For `CC(C)c1ccc(NN2C(C(O)c3ccc(B(O)O)cc3)C=CC3C(=O)N(c4ccccc4)C(=O)C32)cc1` (stereo not given), the composite z-score was 1.2.

`CCCC=C(CCC)[C@@H](NC(=O)c1cccs1)c1ccc(C(F)(F)F)cc1` registered a composite z-score of 1.23.

In the case of `COc1ccc(C#Cc2ccc3c(c2)[C@]2(C(=O)N3)[C@H](C(=O)Nc3nc4ccccc4s3)[C@H]3C(=O)O[C@H](c4ccccc4)[C@H](c4ccccc4)N3[C@@H]2c2ccc(O)cc2)cc1`, the composite z-score amounted to 1.24.

For the compound `CCCCCCc1nc(-c2cc(C)c(OC)c(C)c2)cc2c1[Si](C(C)C)(C(C)C)OC2`, the composite z-score is 0.103.

For the compound `COCCOC(=O)N1C(=O)[C@@]2(c3cc(C#Cc4ccc(OC)cc4)ccc31)[C@H](c1ccccc1OCCO)N1[C@H](c3ccccc3)[C@H](c3ccccc3)OC(=O)[C@H]1[C@@H]2C(=O)NC[C@H](O)c1ccccc1`, the composite z-score was found to be 1.24.

In turn, `COC(=O)C(CC#Cc1ccc2c(c1)[C@]1(C(=O)N2)[C@H](c2ccc(OCCO)cc2)N2[C@H](c3ccccc3)[C@H](c3ccccc3)OC(=O)[C@H]2[C@@H]1C(=O)N1CCc2cc(OC)c(OC)cc2C1)C(=O)OC` registered a composite z-score of 1.2.

Take `COCCOC(=O)N1C(=O)[C@@]2(c3cc(C#CCC(C(=O)OC)C(=O)OC)ccc31)[C@H](c1ccccc1OCCO)N1[C@H](c3ccccc3)[C@H](c3ccccc3)OC(=O)[C@H]1[C@@H]2C(=O)N1CCN(c2ncccn2)CC1`: the composite z-score was 1.12.

For `O=C(c1ccccc1)N1C(=O)[C@]2(COC(c3ccc(OCCCO)cc3)=N2)Cc2ccccc21`, the composite z-score was determined as 1.2.

Compound `COc1ccc([Si](C)(C)[C@@H]2[C@@H](CCO)O[C@]3(C(=O)N(Cc4ccc(N(C=O)c5ccccc5)cc4)c4ccccc43)[C@H]2C)cc1` registered a composite z-score of 0.34.

For the compound `O=C1c2ccccc2[C@](Cc2ccccc2I)(C(=O)NCC(F)(F)F)[C@H](c2ccc(CO)cc2)N1Cc1ccccc1Cl`, the composite z-score is 1.19.

Take `COCCOC(=O)N1C(=O)[C@@]2(c3cc(C#CCCO)ccc31)[C@H](C(N)=O)[C@H]1C(=O)O[C@H](c3ccccc3)[C@H](c3ccccc3)N1[C@@H]2c1ccc(O)cc1`: the composite z-score is -0.469.

In the case of `C=C(CCCC)/C(=C/C[C@@H](OC(=O)c1ccncc1)c1ccc(OCCO)cc1)c1cc(C(=O)OC)ccc1OC`, the composite z-score was 1.12.

In turn, `C=CCN1C(=O)[C@]2(O[C@H](CCn3cc([C@H](O)c4ccccc4)nn3)[C@@H]([Si](C)(C)c3ccc(OC)cc3)[C@@H]2C)c2ccccc21` registered a composite z-score of -0.723.
